# Screening results: PubChem BioAssay, Broad Institute
# An excerpt weighted towards active compounds, which were near 2.9% of everything screened.
# PvdQ inh: P. aeruginosa PvdQ acylase inhibitors, primary screen, biochemical, fluorescence, plate reader and imaging, single point | PvdQ acylase [Pseudomonas aeruginosa LESB58] | purified PvdQ acylase | inhibition, % at 10 µM | actives 0.063% (n = 340,000) | AID 488965, 2010; in the data active means inhibition above about 30%, passing the limit was not always enough; inconclusive means no clear call, values can overlap the other calls;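 further: 0% = vehicle neutral wells and 100% = reference inhibitor wells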
# esBAF inh: Bmi1 luciferase reporter increase in mESCs, primary screen, esBAF inhibitor project, mouse ES cells, Bmi1 luciferase knock-in, single point | 24 h; 100% = twice the neutral-well signal | reporter increase, % at 12.5 µM | actives 2% (n = 350,000); in the data active means activation above about 40%; inconclusive means no clear call, values can overlap the other calls;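 further: 0% = median of the plate's neutral control wells and 100% = double that signal; a rise in the Bmi1 reporter signal indicates esBAF inhibition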
# Wnt act: Wnt/beta-catenin pathway activators, primary screen, cell-based, plate reader, single point | Wnt/beta-catenin reporter cell assay, activator | activation, % at 9.35 µM | actives 1.2% (n = 300,000); in the data active means activation above about 30%, passing the limit was not always enough; inconclusive means no clear call, values can overlap the other calls;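 further: 0% = neutral control wells and 100% = positive control wells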
# Vif imaging: HIV Vif self-association inhibitors, primary screen, imaging, HEK293T, single point; inhibition, % at 7.49 µM; AID 602346, 2012; HEK293T cells, Vif self-association by quenched fluorescence, 24 h; actives 0.35% (n = 340,000); in the data active means inhibition above about 50%, passing the limit was not always enough; inconclusive means no clear call, values can overlap the other calls; inactive means below about 31%
# N-glyco inh: increase of ERlucT glycosylation luciferase signal, primary screen, N-linked glycosylation inhibitor project, D54 ERlucT cells, luminescence, set 2; reporter increase, % at 12.5 µM; D54 ERlucT glycosylation luciferase reporter, 24 h; percent of 100 nM tunicamycin response; actives 0.23% (n = 360,000);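 active means mean luciferase reporter signal, scaled so untreated is 0 and the glycosylation-blocking control 100, at or above a set limit in every replicate; inconclusive means mean reaches the limit but not every replicate does; inactive means mean below the limit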;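 further: luciferase carries N-glycosylation sites so blocking glycosylation raises the light; 0% = median of neutral control wells and 100% = median of 100 nM tunicamycin wells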
# MITF act: activators of MITF-driven TRPM1 promoter reporter, primary screen, cell-based, SK-MEL-5, luciferase, single point; SK-MEL-5 TRPM1-promoter luciferase, 24 h; % of positive control, neutral wells = 0; activation, % at 12.5 µM; actives 0.75% (n = 300,000);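 active means mean activation of at least 80% with every replicate also reaching 80%; inconclusive means mean reaches 80% but some replicate falls short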;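 further: 0% = neutral control wells and 100% = parthenolide positive control wells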
# * marks the source's active call; other numbers are inactive results; ? = inconclusive; · = no result given.
SMILES,PvdQ inh,esBAF inh,Wnt act,Vif imaging,N-glyco inh,MITF act
c1ccc2oc(SCc3cn4ccsc4n3)nc2c1,-4,31,66*,-2,-4,50
Cc1cccc(C(=O)c2c(N)sc3c2CCCC3)c1,-3,·,37*,1,-3,18
CO[C@H]1CN(C)C(=O)c2cc(NS(=O)(=O)c3cn(C)cn3)ccc2OC[C@@H](C)N(Cc2cccc(F)c2)C[C@@H]1C,·,0,·,·,·,·
O=C(NCCN1CCOCC1)c1cc(-c2ccc(Br)cc2)on1,-19,25,·,-2,-4,3
COc1ccc(-c2nn(-c3ccccc3)cc2C#N)cc1,2,45*,·,0,1,105*
CN(C)C(=O)c1ccc(-c2ccc([C@@H]3[C@H](CO)N4CCCCN(Cc5ccncc5)C[C@@H]34)cc2)cc1,·,13,·,·,·,·
C[C@H](CO)N1C[C@H](C)[C@H](CN(C)C(=O)CC2CC2)Oc2cc(-c3cccnc3)ccc2S1(=O)=O,·,-7,·,·,·,·
Cc1nc2ccc(NC(=O)c3ccco3)cc2s1,-16,·,?,5,1,91*
Cc1ccc(S(=O)(=O)N(C)C[C@@H]2Oc3ccc(NC(=O)NC(C)C)cc3C(=O)N([C@H](C)CO)C[C@@H]2C)cc1,·,-2,·,·,·,·
C[C@@H]1CN([C@H](C)CO)C(=O)c2cc(C#CC3CCCCC3)cnc2O[C@H]1CN(C)C,·,-3,·,·,·,·
O=C(Nc1ccc(F)c(Cl)c1)c1ccc2c(=O)n3c(nc2c1)CCCCC3,-15,12,?,-34,-3,·
Cc1ccc2nc(SCCCCOc3ccccc3)[nH]c2c1,-8,2,·,-7,-4,4
CC1CCC(NC(=O)c2ccc(NC(=O)CC3SC(N4CCCC4)=NC3=O)cc2)CC1 (stereo unspecified),-13,66*,28,-3,1,76
O=C(CSc1nc2ccccc2c(=O)n1NC(=O)c1ccccc1)c1ccc(Cl)cc1,-16,-8,32*,2,-12,42
CN1C(=O)/C(=C2\SC(N3CCCCCC3)=NC2=O)c2ccccc21,2,46*,·,-2,2,·
O=c1nc2c(O)cccn2c2c1c(=O)[nH]c1ccccc12,-1,·,0,5,5,0
CC(=O)c1ccc(NC(=O)CSc2nccn2CCc2ccccc2)cc1,-18,78*,25,·,-2,52
CSc1ccccc1C(=O)Nc1ccc2c(c1)CCC2,0,?,30*,6,3,24
COc1cccc(OCc2cc(C(=O)N(C)CCC3CCCCO3)no2)c1 (stereo unspecified),-10,35,7,-3,1,34
COC(=O)c1cccc(NC(=O)Nc2ccc(Cl)c(Cl)c2)c1,-13,71*,-2,·,-3,3
COc1ccccc1CNC(=O)C[C@H]1CC[C@H](NC(C)=O)[C@@H](CO)O1,·,-1,·,·,·,·
CCCCSc1nnc(-c2c[nH]c3ccccc23)n1C,-4,72*,32*,-8,1,44
O=C(N/N=C/C(Br)=C\c1ccccc1)c1cccs1,·,·,126*,4,-2,·
C[C@H]1CN([C@@H](C)CO)C(=O)c2cccc(NC(=O)c3ccncc3)c2O[C@@H]1CN(C)C(=O)Nc1ccc(F)cc1,·,0,·,·,·,·
O=C(NC(=S)Nc1cccnc1Cl)c1ccc(Cl)cc1,-3,?,36*,-6,-5,34
Cc1ccc(NC(=O)Cn2c(O)c(N=NC(N)=O)c3ccccc32)cc1,8,8,-3,-18,5,-12
Cc1ccc2nc(SCC(=O)Nc3ccc4sc(C)nc4c3)c(C#N)cc2c1,-15,30,·,-2,33*,·
CC(Oc1ccc(Cl)cc1Cl)c1nc(-c2ccc(NC(=O)c3cccnc3)cc2)no1 (stereo unspecified),-1,11,·,27,-5,0
C/C(N)=C(/C#N)C(=O)CSc1nnc(Nc2cccc(C)c2)s1,1,60*,-5,-3,-1,73
